# Test results as given in PubChem BioAssay (NCI).
# About 83,000 compounds went through this panel and 20% of them were active in at least one assay; those are over-represented in the sample as a whole.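 Negative percent growth values reflect cell death: -40 means 40% of the cells present at the start died, and -100 means all died.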 The source made the active and inactive calls. The calls were made as follows: active = growth percent below 10; inactive = the rest.
# System: SR leukemia
# Test: NCI-60 one-dose screen, 48 h (100 = growth as untreated, 0 = no growth, -100 = all killed)
# Conditions: 10 µM
row,SMILES,growth
1,Cc1ccc(/C(N)=N/c2sc(-c3ccccc3)nc2-c2ccccc2)cc1,63.1% (inactive)
2,Cc1cccc(NC(=O)CSc2nc3ccc(F)cc3c(=O)n2-c2ccc(Cl)cc2)c1C,61.9% (inactive)
3,CCCn1c(=O)c2[nH]c(-c3ccc(OCc4nc5ccc(C)cc5[nH]4)cc3)nc2n(CCC)c1=O,11.6% (inactive)
4,O=S(=O)(Nc1ncccn1)c1ccc(-n2c(-c3ccccc3)nc(-c3ccccc3)c2-c2ccccc2)cc1,81.8% (inactive)
5,Cc1ccc(C(=O)NNC(=O)CSc2nc3ccccc3c(=O)[nH]2)cc1,73% (inactive)
6,COc1cc(OC(F)(F)F)ccc1C(=O)Nc1sc2c(c1C#N)CCC(=O)C2,15.1% (inactive)
7,COc1ccc(C(=O)Nc2sc3c(c2C#N)CCC(=O)C3)cc1C(F)(F)F,0.622% (active)
8,COc1ccc(-c2c(N)c(=O)n(C)c3ccccc23)cc1,36.3% (inactive)
9,COc1ccc2c(c1)N=C(C(=O)O)/C2=C/c1sc(Nc2ccc(O)cc2)nc1O,24.9% (inactive)
10,CN(C)c1ccc(/C=C/c2nc3ccccc3c(=O)n2CC(=O)Nc2ccc(Cl)cc2)cc1,81.2% (inactive)
11,COc1ccccc1C(=O)NNC(=O)CSc1nc2c(c(=O)[nH]1)CCCC2,96.4% (inactive)
12,CN(C)c1nc(NCCNS(=O)(=O)c2ccc(C(=O)/C=C/c3ccccc3)cc2)nc(Nc2ccc(F)cc2)n1,-4.76% (active)
13,CN(CCO)c1oc(-c2ccccc2)nc1[P+](c1ccccc1)(c1ccccc1)c1ccccc1,5.21% (active)
14,CCOC(=O)C1=C(N)N(c2ccccc2)C2=C(C(=O)CC(C)(C)C2)C1c1ccccc1OC (centres undefined),95% (inactive)
